Here are results for 27 compounds from PubChem BioAssay (NCI).

About 83,000 compounds went through this panel and 20% of them were active in at least one assay; those are over-represented in the sample as a whole.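 Compound tested at a single concentration for 48 hours in 96-well plates; a percent growth value below 10 was scored as active.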 Unmarked numbers belong to inactive results. Activity calls are given as the source filed them.

What all share (assay): NCI-60 one-dose screen, 48 h (100 = growth as untreated, 0 = no growth, -100 = all killed)
Holding throughout (conditions): 10 µM unless noted

Experiment [1] deals with NCI-H23 lung.
For experiment [2], the system named is NCI-H226 lung.
Experiment [3] deals with NCI-H322M lung.
Experiment [4] has as its system HOP-62 NSCLC.
Experiment [5] has as its system NCI-H460 lung.
The test system of experiment [6] is HOP-92 NSCLC.
Experiment [7] deals with NCI-H522 lung.
Experiment [8] relates to A549/ATCC NSCLC.
Experiment [9] relates to 786-0 renal.
For experiment [10], the system named is COLO 205 colon.

For the compound `CCOC(=O)c1c2c(n3ccc(NC(=O)CCN4CCCCC4)cc13)C(=O)c1ncccc1C2=O`, the growth in [1] was -55.2% (active); in [2] it was 73.8%; in [3], -77.4% (active); in [4], -74.5% (active); in experiment [5] it was -35.9% (active); in experiment [6], 78.5%. Moreover, the growth in [7] is 5.07% (active); in experiment [8], -70.1% (active); in [9], 19.4%; in experiment [10], -71.8% (active).
In the case of `NCCN1CCN(c2nccc(-c3ccc4ccccc4c3)n2)CC1`, the growth is 87.2% in experiment [1]; 81.9% in experiment [2]; 54.4% in [3]; 74.9% in experiment [4]; 17.6% in [5]; 27.7% in [6]. In addition, the growth was 81.3% in experiment [7], 52.3% in [8], 47.6% in [9] and -78.1% (active) in experiment [10].
With `CC1=C(NCCN2CCCC2)C(=O)c2c(OCc3ccc(C(F)(F)F)cc3)cccc2C1=O`, the growth in experiment [1] was 90.2%; in experiment [2] it was 91.3%; in experiment [3], 91%; in experiment [4], 86.9%; in [5] it was 68.9%; in [6], 32.5%. Also, the growth was 100% in [7], 85% in experiment [8], 67% in experiment [9] and 82.4% in experiment [10].
Take `COc1ccc(/C=C/C(=O)c2c(O)c(C)c(O)c3c2OC2=CC(O)=C(C(C)=O)C(=O)[C@]23C)cc1`: the growth in experiment [1] was -32.9% (active); in [2], -28.2% (active); in experiment [3], -17.9% (active); in experiment [4], -40% (active); in [5] it was 1.69% (active); in [6] it was -18.8% (active). Also, the growth in experiment [7] is -32.2% (active); in [8], -26.8% (active); in experiment [9], -29.7% (active); in experiment [10], -74.1% (active).
Regarding `COc1cc(OC)c(/C=C/S(=O)(=O)Cc2ccc(OC)c(N)n2)c(OC)c1`, the growth is 26.6% in experiment [1]; 59.6% in [2]; 36.3% in experiment [3]; 11.6% in experiment [4]; 8.27% (active) in experiment [5]; 79.9% in experiment [6]. For the same compound, the growth in experiment [7] is -36.1% (active); in experiment [8] it was 6.41% (active); in experiment [9], 15.9%; in experiment [10], -70.7% (active).
In the case of `Oc1ccc2c(=S)cc(-c3ccc(Br)cc3)oc2c1O`, the growth in [1] is -13.7% (active); in [2] it was 90.5%; in experiment [3] it was 10.5%; in experiment [4] it was 28.7%; in [5], 3.24% (active); in experiment [6], -18.9% (active). Besides, the growth in experiment [7] was -27% (active); in experiment [8] it was 3.47% (active); in [9] it was 28.1%; in experiment [10], 103%.
Take `O=C(CN1CCN(c2cc3c(cc2F)c(=O)c(C(=O)O)cn3C2CC2)CC1)Nc1cc(=O)[nH]c(=O)[nH]1`: the growth in [1] was 96.4%; in [2], 101%; in experiment [3], 95.3%; in experiment [4], 102%; in [5], 105%; in [6] it was 88.7%. Moreover, the growth is 92.8% in experiment [7], 103% in [8], 95.9% in experiment [9] and 110% in [10].
As to `O=C(NC(Cc1ccccc1)C(=O)CCl)OCc1ccccc1` (stereo not given), the growth is 69.4% in experiment [1]; 54.4% in experiment [2]; 111% in [3]; 87.1% in [4]; 69.6% in experiment [5]; 73% in experiment [6]. For the same compound, the growth in [7] is 6.56% (active); in experiment [8], 116%; in experiment [9], 79.8%; in experiment [10] it was 80.2%.
With `CCCN(CCC)CN(CCC)CCC`, the growth in experiment [1] is 96.5%; in experiment [2], 95.3%; in [3], 97.6%; in experiment [4], 113%; in experiment [5], 107%; in experiment [6] it was 91.8%. Also, the growth in [7] was 101%; in experiment [8], 91.1%; in experiment [9], 94.8%; in experiment [10] it was 116%.
For the compound `c1ccc2c(Nc3cccc4ccccc34)cccc2c1`, the growth in [1] is 73.4%; in [2], 72.3%; in [3], 103%; in [4], 56.3%; in [5], 42.9%; in experiment [6], 28.1%. In addition, the growth in [7] is 46.4%; in experiment [8], 48.1%; in [9], 81.2%; in experiment [10] it was 58.3%.
Take `Cc1ccc(N)cc1F`: the growth in experiment [1] was 94.6%; in experiment [2], 101%; in [3], 101%; in [4] it was 84.1%; in [5], 108%; in experiment [6], 109%. Further, the growth in experiment [7] was 88.8%; in [8] it was 99.8%; in experiment [9] it was 92.9%; in experiment [10], 168%.
Turning to `Cc1ccc(-c2nc(/C=N/Nc3cc(C)nc4ccc(Cl)cc34)c(C)o2)cc1`, the growth in experiment [1] is 44.5%; in experiment [2], 81.3%; in experiment [3], -82.5% (active); in [4], 74.9%; in experiment [5], -77.2% (active); in experiment [6], 29.9%. In addition, the growth in experiment [7] is -69.5% (active); in experiment [8], -47.4% (active); in experiment [9], -93.2% (active); in experiment [10], -86% (active).
As for `CCOC(=O)c1cnc2cc(Cl)c(F)cc2c1Nc1cccc(NS(C)(=O)=O)c1`, the growth is 80.8% in experiment [1]; 96.4% in experiment [2]; 96.3% in experiment [3]; 95.9% in experiment [4]; 110% in experiment [5]; 67.6% in [6]. Moreover, the growth was 93% in [7], 112% in [8], 95.6% in experiment [9] and 124% in [10].
Turning to `CCCCCCCCCCCCN1CCCC(C)C1` (stereo not given), the growth in experiment [1] was 80.3%; in experiment [2] it was 85.3%; in experiment [3] it was 87.2%; in [4] it was 89.1%; in experiment [5] it was 106%; in experiment [6], 73%. The growth in experiment [7] was 69.3%; in experiment [8] it was 91.4%; in experiment [9], 85.9%; in experiment [10], 82.2%.
Turning to `COc1ccc(S(=O)(=O)NCCCNc2cc(-c3c(-c4cccc(OC)c4)nc4sccn34)ccn2)cc1`, the growth in [1] is 59.8%; in experiment [2] it was 37.7%; in [3] it was 67.6%; in [4], 80.6%; in experiment [5], 44.2%; in experiment [6], 62.1%. The growth in experiment [7] was 52.7%; in experiment [8] it was 42.9%; in experiment [9], 52.1%; in experiment [10], 35.8%.
In the case of `COc1ccc(N(Cc2cc(OC)c(OC)c(OC)c2)C2OC(=O)c3ccccc32)cc1` (stereo not given), the growth in [1] is 36.7%; in experiment [2], 67.2%; in [3], 52.4%; in experiment [4] it was 28.1%; in [5] it was 10.4%; in [6], 51.3%. Besides, the growth in [7] is -17.2% (active); in experiment [8], 23.7%; in experiment [9] it was 61.8%; in experiment [10], -3.48% (active).
For the compound `COc1ccc2nc(NC(=O)c3cccnc3Nc3cc(OC)c(OC)c(OC)c3)sc2c1`, the growth in experiment [1] is 22.6%; in experiment [2], 10.9%; in experiment [3], -54.3% (active); in [4], 16.7%; in experiment [5], 0.16% (active); in experiment [6], -64.6% (active). The growth in experiment [7] is 13.3%; in experiment [8] it was -32.2% (active); in experiment [9], -66.9% (active); in experiment [10], 123%.
Regarding `COc1cc(OC)c(/C=C/C(=O)c2c(OC)cc(OC)cc2OC)c(OC)c1`, the growth is 6.77% (active) in [1]; 36.1% in experiment [2]; 21.4% in [3]; 27% in [4]; 5.86% (active) in experiment [5]; 130% in experiment [6]. For the same compound, the growth in experiment [7] was 2.82% (active); in experiment [8], 25.1%; in experiment [9], 29%; in [10] it was -6.76% (active).
In the case of `CC(=O)C1=C(O)C=C2Oc3c(C(=O)/C=C/c4ccccc4)c(O)c(C)c(O)c3[C@]2(C)C1=O`, the growth in [1] is 42.4%; in experiment [2], 53.9%; in [3], 31.5%; in experiment [4] it was 37.3%; in experiment [5], 40.9%; in experiment [6], 15.5%. The growth in [7] is 21.6%; in [8], 15%; in experiment [9] it was 30.7%; in experiment [10], 40.4%.
Turning to `CC[C@@H](C)OC(=O)c1nn(C(C)=O)c2ccccc12`, the growth is 91.6% in experiment [1]; 85.1% in [2]; 107% in experiment [3]; 105% in experiment [4]; 112% in experiment [5]; 104% in experiment [6]. In addition, the growth in [7] was 87.1%; in experiment [8], 90%; in experiment [9], 103%; in experiment [10] it was 108%.
With `C=C1CC[C@@H]2[C@](C)(COC(C)=O)[C@H](OC(C)=O)CC[C@@]2(C)[C@@H]1CC(NCc1ccc(F)cc1)C1=CCOC1=O` (stereo not given in full), the growth in experiment [1] is 57.9%; in [2], 40.1%; in experiment [3], 72.5%; in [4], 78.7%; in experiment [5], 55.2%; in experiment [6] it was 18.8%. Moreover, the growth was 20.9% in experiment [7], 57.9% in [8], 86.8% in experiment [9] and 42.2% in experiment [10].
As for `CCN(CC)c1ccc(/C=C/C2=[N+](C)c3ccccc3C2(C)C)cc1`, the growth in experiment [1] is 18.6%; in experiment [2] it was 9.04% (active); in experiment [3], 27.2%; in [4], 13.8%; in experiment [5], 3.05% (active); in [6], -10.7% (active). Moreover, the growth in experiment [7] is 5.08% (active); in experiment [8], 14.4%; in experiment [9], 8.12% (active); in experiment [10], 4.92% (active).
Consider `CC#CC#Cc1cccc(=O)o1`, for which the growth is 40.4% in experiment [1]; 74.4% in experiment [2]; 50.3% in experiment [3]; 110% in experiment [4]; 83.5% in experiment [5]; 35.3% in experiment [6]. Further, the growth in [7] is 59.2%; in [8], 104%; in [9], 83.5%; in [10] it was 46.8%.
Take `COCCCN=C(N)c1ccc(NC(=O)c2ccc(C(=O)Nc3ccc(C(N)=NCCCOC)cc3)cc2)cc1`: the growth was 82.1% in experiment [1]; 90.7% in experiment [2]; 90.5% in experiment [3]; 81.6% in [4]; 102% in [5]; 134% in [6]. Moreover, the growth is 97.5% in [7], 106% in experiment [8], 87.7% in experiment [9] and 105% in experiment [10].
Regarding `Oc1cc(O)c2c(=S)cc(-c3ccc(Cl)cc3)oc2c1`, the growth in [1] was 4.05% (active); in [2], 73.6%; in experiment [3], 60.4%; in [4], 46.4%; in experiment [5], 21%; in experiment [6], -21.9% (active). Moreover, the growth was -1.71% (active) in experiment [7], 53.6% in experiment [8], 74.6% in [9] and 85.8% in experiment [10].
As for `C=C1CC2(OC1=O)C(=O)N(CCCCCCCCCCCCN1C(=O)C3(CC(=C)C(=O)O3)c3ccccc31)c1ccccc12` (stereo not given), the growth was 84.6% in experiment [1]; 78.6% in experiment [2]; 95.1% in experiment [3]; 94.1% in experiment [4]; 73.1% in experiment [5]; 42.2% in experiment [6]. Besides, the growth is 16.2% in experiment [7], 97.6% in experiment [8], 99.1% in [9] and 82.6% in experiment [10].
With `Cn1cc(-c2csc(-c3cn(C)c4ncccc34)n2)c2ccccc21`, the growth in experiment [1] was 41.8%; in experiment [2], 74.8%; in experiment [3] it was 45.1%; in experiment [4], 33.8%; in [5], 11.7%; in experiment [6], 66.1%. For the same compound, the growth is -18.8% (active) in experiment [7], 23.8% in experiment [8], 60% in experiment [9] and -7.52% (active) in [10].
